According to PubChem BioAssay:
Records with an inconclusive call do not appear. Active and inactive are the calls of the source.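 Rule for the calls: active = cell viability at or below a set limit in both duplicate runs, the limit being the all-compound median minus 4 SD (cut at about 23% in these data, passing the limit was not always enough); inconclusive = no clear call, values can overlap the other calls; inactive = the rest.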

Assay: viability of HCT116 without oncogenic beta-catenin – human colon tumor cells, pilot screen (AID 823);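 note: 0% = wells killed by 20 µM Hyamine and 100% = untreated DMSO cell wells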
Conditions: HCT116 beta-catenin knockout viability, CellTiter-Glo, 60 h; at 10 µM; active compounds read low

Question: With `CCCCC(=O)NCCc1cc2c(C)ccc(C)c2[nH]c1=O` as the compound, how does the viability read?
Answer: Its viability is 109% (inactive).

Question: For `CN1CCN(C2=C(Cl)C(=O)N(c3cccc(Cl)c3)C2=O)CC1`, which viability is on record?
Answer: Its viability is 96.3% (inactive).

Question: With `Cc1ccc(Cn2c(=O)c3ccccc3n3c(CCC(=O)O)nnc23)cc1` as the compound, how does the viability read?
Answer: The viability was 107% (inactive).

Question: With `COc1cc(/C=N/n2cnnc2)ccc1OCC(=O)N1CCOCC1` as the compound, how does the viability read?
Answer: The viability was 104% (inactive).

Question: Which viability does the source give for `CCC(C)C(=O)Nc1nc2c(s1)C(=O)CC(C)(C)C2` (stereo not given) here?
Answer: The viability was 107% (inactive).

Question: Which viability does the source give for `O=C(C(Cc1ccccc1)n1cccc1)N1CCCCCC1` (stereo not given) here?
Answer: The viability was 95.3% (inactive).

Question: For `Cc1ccc(NC(=O)c2cc(-c3ccc(C)o3)nc3ccccc23)nc1`, which viability is on record?
Answer: The viability was 78.6% (inactive).

Question: Which viability does the source give for `Cc1cccc(-n2ncc3c(NCCCn4ccnc4)ncnc32)c1` here?
Answer: The viability was 92.9% (inactive).

Question: Which viability does the source give for `Cc1ccc(CNC(=O)C2CCCN(S(=O)(=O)c3cnc[nH]3)C2)cc1` (stereo not given) here?
Answer: The viability was 109% (inactive).

Question: With `CCCN1CCN(CCCNC(=O)Cn2ncc3c4ccccc4n(C)c3c2=O)CC1` as the compound, how does the viability read?
Answer: The viability was 96.7% (inactive).

Question: Which viability does the source give for `CN(C)c1cc(NC(=O)CN2CCOCC2)c2ccccc2n1` here?
Answer: The viability was 100% (inactive).

Question: Which viability does the source give for `CN(C)S(=O)(=O)c1ccc2c(c1)c(=O)c(C(=O)NCCCN1CCCCCC1)cn2C` here?
Answer: Its viability is 103% (inactive).

Question: Which viability does the source give for `CC(C)c1ccc(C(O)c2cnc(C(C)C)n2C)cc1` (stereo not given) here?
Answer: The viability was 96.4% (inactive).

Question: With `CCN(CC)C(=O)c1ccc(CS(=O)(=O)c2ccc(OC)cc2)o1` as the compound, how does the viability read?
Answer: The viability was 97.4% (inactive).

Question: With `COc1ccc2c(c1)CCc1cc(C(=O)N3CCN(c4ccc(N5CCOCC5)nn4)CC3)sc1-2` as the compound, how does the viability read?
Answer: The viability was 60.4% (inactive).

Question: With `COc1ccc(-c2[nH]c(-c3cccc(OC)c3)nc2SCC(=O)NCc2ccco2)cc1` as the compound, how does the viability read?
Answer: The viability was 93.3% (inactive).

Question: For `CCSc1nnc(N2C(=O)CC(c3ccsc3)C3=C2CC(C)(C)CC3=O)s1` (stereo not given), which viability is on record?
Answer: The viability was 103% (inactive).

Question: Which viability does the source give for `CC1=C(C(=O)Nc2cccnc2)C(c2ccc(C(C)C)cc2)n2ncnc2N1` (stereo not given) here?
Answer: The viability was 96.6% (inactive).

Question: For `CCCCN=CC1=C(O)C(C(=O)OC)C(C)(C)CC1=O` (stereo not given), which viability is on record?
Answer: The viability was 93.8% (inactive).

Question: Which viability does the source give for `O=C1c2ccccc2C(Nc2cccnc2)N1Cc1ccccc1Cl` (stereo not given) here?
Answer: Its viability is 102% (inactive).

Question: For `CC(=O)NC(CCS(C)(=O)=O)C(=O)Nc1cccc(C)c1` (stereo not given), which viability is on record?
Answer: Its viability is 103% (inactive).

Question: With `Cc1ccc(N2CCN(S(=O)(=O)N(C)C)CC2)c(C)c1` as the compound, how does the viability read?
Answer: The viability was 90.6% (inactive).

Question: With `CCOc1ccc(NC(=O)CCN2CCN(c3ccccc3)CC2)cc1` as the compound, how does the viability read?
Answer: Its viability is 90.4% (inactive).

Question: Which viability does the source give for `CCOC(=O)C1=C(C)Nc2nnnn2C1c1ccc(OC)c(Br)c1` (stereo not given) here?
Answer: Its viability is 92% (inactive).

Question: With `CC(C)c1nnc(NC(=O)Cc2cccs2)s1` as the compound, how does the viability read?
Answer: The viability was 99.5% (inactive).

Question: With `Cc1ccnc(NC(=O)C2CCC(CNc3c(N4CCCC4)c(=O)c3=O)CC2)c1` (stereo not given) as the compound, how does the viability read?
Answer: The viability was 72.4% (inactive).

Question: With `CCN(CCCNS(=O)(=O)c1ccc2c(c1)oc(=O)n2C)c1cccc(C)c1` as the compound, how does the viability read?
Answer: The viability was 87.2% (inactive).

Question: Which viability does the source give for `O=C(NCC1CCCO1)C1CCN(S(=O)(=O)c2cccc3cccnc23)CC1` (stereo not given) here?
Answer: Its viability is 94.2% (inactive).

Question: Which viability does the source give for `CCn1c(C(=O)N2CCC(C(=O)N3CCN(c4ccccn4)CC3)CC2)cc2sccc21` here?
Answer: Its viability is 78.3% (inactive).

Question: For `O=C(O)COc1ccc(S(=O)(=O)NCCc2ccccc2)cc1`, which viability is on record?
Answer: The viability was 108% (inactive).

Question: Which viability does the source give for `CCOC(=O)N1CCN(C(=O)c2ccc(CS(=O)(=O)c3c(Cl)cccc3Cl)o2)CC1` here?
Answer: Its viability is 107% (inactive).

Question: For `CNC(=O)c1ccsc1NC(=O)c1ccccc1`, which viability is on record?
Answer: The viability was 102% (inactive).

Question: With `CSc1nc2ccccc2c(=O)n1N` as the compound, how does the viability read?
Answer: Its viability is 92.2% (inactive).

Question: Which viability does the source give for `CCN1CCN(C(c2cccs2)C(C)NC(=O)c2ccccc2)CC1` (stereo not given) here?
Answer: Its viability is 101% (inactive).

Question: With `CC(Sc1nc(-c2ccccc2)cc(C(F)(F)F)n1)C(=O)N1CCCC1` (stereo not given) as the compound, how does the viability read?
Answer: Its viability is 89.2% (inactive).

Question: For `CCOc1cccc(-c2nnc3n2N=C(c2cc(OC)ccc2OC)CS3)c1`, which viability is on record?
Answer: The viability was 19.4% (active).

Question: With `COc1cc(NC(=O)C2CCCN2S(=O)(=O)c2cccc3cccnc23)cc(OC)c1OC` (stereo not given) as the compound, how does the viability read?
Answer: The viability was 79.4% (inactive).

Question: With `CCOC(=O)c1ccc(-n2c(C)nc3c(cnn3-c3ccccc3C)c2=O)cc1` as the compound, how does the viability read?
Answer: Its viability is 94.4% (inactive).

Question: For `O=C(Nc1c(C(=O)NCc2ccco2)cnn1-c1ccccc1)c1ccc(F)cc1`, which viability is on record?
Answer: The viability was 101% (inactive).

Question: For `O=C(NCCC1=CCCCC1)C1CCN(S(=O)(=O)c2cccc3cccnc23)CC1`, which viability is on record?
Answer: Its viability is 93.3% (inactive).
